Inconclusive results are not listed. The source made the active and inactive calls. The calls were made as follows, unless noted: active = hit-call score of the fitted dose curve at least 0.9, where 1 is the maximum; inactive = score below 0.9.

This is an account of results in PubChem BioAssay (EPA / NIEHS).

Experiment [1] is described as follows: BSK_3C_SRB: Viability Assessment in the BioMAP Diversity Plus: 3C Assay (AID 2283023).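 Also: fitted both ways against DMSO so a hit may be signal rise or drop.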 Particulars: primary human endothelial cells (HUVEC). Summed up:
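Cytotoxicity readout in parallel HUVEC 3C cultures: after 24 h compound exposure, cells fixed with 10% TCA, stained with 0.1% SRB and read at 560 nm. Gain or loss relative to DMSO fitted.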

Read-out in experiment [2]: Matrix Metallopeptidase 1 (MMP1), MMP1 (gene 4312)
The experiment in a line: BSK_BE3C_MMP1: BioMAP Diversity Plus: BE3C Assay for Matrix Metallopeptidase 1 (MMP1) Biomarker Activity (AID 2283024). Particulars: primary human bronchial epithelial cells; actives raise or lower the signal. Summed up: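 ELISA read-out of MMP1 in human lung bronchial epithelial primary cultures, 24 h post-dose; bidirectional curve fit vs DMSO baseline, gain or loss of signal scored.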

The nature of experiment [3]: BSK_3C_Vis: BioMAP Diversity Plus: 3C Assay for Morphology Visualization (AID 2283025).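 Also: fitted both ways so gain or loss versus DMSO counts.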 The following applies: primary human endothelial cells (HUVEC). The essentials:
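HUVEC, 3C system; light microscopy of morphology at 24 h post-dose. Bidirectional fit vs DMSO baseline. Secondary readout, background-control function.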

Read-out in experiment [4]: Pselectin, SELP (gene 6403)
The experiment in a line: BSK_4H_Pselectin: BioMAP Diversity Plus: 4H Assay for Pselectin Biomarker Activity (AID 2283026). Particulars: primary human endothelial cells (HUVEC); actives raise or lower the signal. Summed up:
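HUVEC, 24 h chemical exposure; P-selectin read by ELISA. Bidirectional curve fit vs DMSO baseline; gain or loss of signal scored.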

Experiment [5] can be described thus: BSK_4H_SRB: Viability Assessment in the BioMAP Diversity Plus: 4H Assay (AID 2283027).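 Also: cells exposed to compound for 24 h before staining.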 Particulars: primary human endothelial cells (HUVEC). Summed up:
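HUVEC, 24 h post-dose; 10% TCA fix, 0.1% SRB stain, A560 nm. Total protein = overt cytotoxicity, parallel to biomarker read. Bidirectional fit vs DMSO baseline.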

Experiment [6] can be described thus: BSK_BE3C_SRB: Viability Assessment in the BioMAP Diversity Plus: BE3C Assay (AID 2283028).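 Also: measured 24 h after chemical dosing.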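 As to AC50: fitted both ways so AC50 may mark signal gain or loss versus DMSO.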 Particulars: primary human bronchial epithelial cells. Summed up:
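Cytotoxicity read-out: SRB (0.1%) staining of TCA-fixed (10%) human lung bronchial epithelial cells, absorbance 560 nm, 24 h post-dosing. Curves fitted both directions relative to DMSO.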

Read-out in experiment [7]: Thrombomodulin, THBD (gene 7056)
The experiment in a line: BSK_3C_Thrombomodulin: BioMAP Diversity Plus: 3C Assay for Thrombomodulin Biomarker Activity (AID 2283029). The following applies: primary human endothelial cells (HUVEC); actives raise or lower the signal. The essentials:
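HUVEC, 3C conditions; compound 24 h; thrombomodulin by ELISA; bidirectional curve fit vs DMSO baseline; parallel SRB total-protein staining for cytotoxicity.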

Read-out in experiment [8]: Vascular endothelial growth factor receptor 2 (Homo sapiens) (UniProt P35968)
Nature of the experiment: BSK_4H_VEGFRII: BioMAP Diversity Plus: 4H Assay for Vascular endothelial growth factor receptor 2 (VEGFR2) Biomarker Activity (AID 2283031). The following applies: primary human endothelial cells (HUVEC); actives raise or lower the signal. The essentials:
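Measured by ELISA after 24 h of compound treatment: VEGFR2 on primary human umbilical vein endothelial cells, fitted in both directions relative to DMSO. Parallel cultures received SRB staining (560 nm) for overt cytotoxicity.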

Read-out in experiment [9]: Urokinase-type plasminogen activator receptor (uPAR), PLAUR (gene 5329)
The experiment in a line: BSK_4H_uPAR: BioMAP Diversity Plus: 4H Assay for Urokinase-type plasminogen activator receptor (uPAR) Biomarker Activity (AID 2283030). Particulars: primary human endothelial cells (HUVEC); actives raise or lower the signal. Summed up: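 uPAR level read by ELISA on HUVEC cultures (BioMAP 4H) 24 h post-dosing, analyzed for gain or loss relative to DMSO. Parallel SRB staining assessed overt cytotoxicity.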

The target of experiment [10] is human Vitamin D Receptor (VDR), VDR (gene 7421) (UniProt P11473). Nature of the experiment: ATG_VDR_TRANS: Attagene TRANS-FACTORIAL HepG2 Assay for human Vitamin D Receptor (VDR) (AID 2283022; active = hit-call score of the fitted dose curve at least 0.9, where 1 is the maximum). The essentials:
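Transactivation by an exogenous VDR-Gal4 chimera in transiently transfected HepG2 cells was measured as reporter transcript level 24 hours after chemical treatment. RT-PCR products were analysed by capillary electrophoresis and fitted in the positive direction relative to DMSO.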

Chain of human Vitamin D Receptor (VDR), VDR (gene 7421) (P11473 whole entry, looked up, the tested form may be a part): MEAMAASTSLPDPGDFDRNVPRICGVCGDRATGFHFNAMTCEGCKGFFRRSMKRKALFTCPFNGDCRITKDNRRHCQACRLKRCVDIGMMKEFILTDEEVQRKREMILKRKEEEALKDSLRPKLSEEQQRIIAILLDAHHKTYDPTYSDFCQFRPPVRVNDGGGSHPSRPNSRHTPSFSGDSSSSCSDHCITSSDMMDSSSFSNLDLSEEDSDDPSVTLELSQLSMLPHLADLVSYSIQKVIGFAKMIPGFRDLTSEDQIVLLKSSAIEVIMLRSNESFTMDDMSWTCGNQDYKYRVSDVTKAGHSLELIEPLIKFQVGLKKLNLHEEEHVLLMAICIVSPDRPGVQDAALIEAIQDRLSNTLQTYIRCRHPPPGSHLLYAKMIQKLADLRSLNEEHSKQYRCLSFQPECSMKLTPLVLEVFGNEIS

For the compound `CCc1cccc(CC)c1N`, the result in experiment [1], in experiment [2], in [3], in [4], in experiment [5] and in [6] was inactive. Besides, the outcome in [7] and in experiment [8] was inactive.

Consider `CC1(C)C(=O)N(Cl)C(=O)N1Cl`, for which the outcome in experiment [1], in experiment [2], in experiment [3], in experiment [4], in experiment [5] and in experiment [6] was inactive. For the same compound, the result in experiment [7], in experiment [9] and in [8] was inactive.

On to `OC[C@H]1O[C@@H]2O[C@H]3[C@H](O)[C@@H](O)[C@@H](O[C@H]4[C@H](O)[C@@H](O)[C@@H](O[C@H]5[C@H](O)[C@@H](O)[C@@H](O[C@H]6[C@H](O)[C@@H](O)[C@@H](O[C@H]7[C@H](O)[C@@H](O)[C@@H](O[C@H]1[C@H](O)[C@H]2O)O[C@@H]7CO)O[C@@H]6CO)O[C@@H]5CO)O[C@@H]4CO)O[C@@H]3CO`, for which the compound was classed as inactive in experiment [10], in experiment [4], in experiment [5], in experiment [6], in experiment [7] and in [9]. Besides, the outcome in [8] was inactive.

Usually AC50 stands for the concentration giving half of the maximal activity seen. Regarding `OCc1c[nH]c2ccccc12`, the call in experiment [10], in experiment [4], in experiment [5], in experiment [6], in experiment [7] and in experiment [9] was inactive. The result in experiment [8] was inactive. For the same compound, the AC50 in [2] is 297 nM (active).

With `OC(CCl)CCl`, the compound was classed as inactive in [10], in experiment [2], in experiment [4], in [5], in [6] and in experiment [7]. The result in experiment [9] and in experiment [8] was inactive.

Take `OCCC(F)(F)C(F)(F)C(F)(F)C(F)(F)F`: the call in [10], in [4], in experiment [5], in experiment [6], in [7] and in [9] was inactive. Also, in experiment [8], the result was inactive.

In the case of `Cc1ncc([C@@H](CCCCCCc2ccc3c(n2)NCCC3)CC(=O)O)cn1`, the compound was classed as inactive in experiment [10], in experiment [2], in [3], in experiment [4], in [5] and in [6]. In addition, the outcome in experiment [7] and in experiment [8] was inactive. Also, the AC50 in experiment [9] is 3970 nM (active).

`OCCOCCOCCO`: the outcome in [10], in experiment [2], in experiment [3], in [4], in experiment [5] and in experiment [6] was inactive. Besides, the outcome in experiment [7] and in experiment [8] was inactive.

For the compound `Cc1nc(-c2ccccn2)ncc1C(=O)Nn1cc(C)c2cc(F)ccc21`, the result in [10], in [2], in experiment [3], in experiment [4], in experiment [5] and in experiment [6] was inactive. The result in experiment [7] and in experiment [8] was inactive.

With `O=C1CN(N=Cc2ccc([N+](=O)[O-])o2)C(=O)N1`, the result in experiment [10], in experiment [3], in experiment [4], in experiment [5], in experiment [6] and in experiment [7] was inactive. For the same compound, the outcome in [9] and in experiment [8] was inactive.

As to `CCCCCCCCCCCCCCCCOS(=O)(=O)O`, the outcome in experiment [10], in [3], in experiment [4], in experiment [5], in [7] and in experiment [8] was inactive. Also, the AC50 in [6] was 16600 nM (active).

For the compound `O=S(=O)(O)CCC(F)(F)C(F)(F)C(F)(F)C(F)(F)C(F)(F)C(F)(F)F`, the compound was classed as inactive in experiment [10], in experiment [4], in experiment [5], in [6], in experiment [7] and in [8].

Take `CC(C)c1nnc2ccc(-c3ocnc3-c3cc(F)ccc3F)cn12`: the outcome in experiment [10], in experiment [3], in experiment [4], in experiment [5], in experiment [6] and in [9] was inactive. Moreover, the result in [8] was inactive. The AC50 in [7] is 451 nM (active).

With `CCCOc1ccc(S(=O)(=O)N2CCN(CC)CC2)cc1-c1nc2c(CC)n(Cc3ccccn3)nc2c(=O)[nH]1`, the compound was called inactive in experiment [10], in experiment [4], in experiment [5], in experiment [6], in experiment [7] and in [9]. Moreover, the result in experiment [8] was inactive.

In the case of `OC(Cn1cncn1)(Cn1cncn1)c1ccc(F)cc1F`, the outcome in experiment [10], in [4], in [5], in experiment [6], in experiment [7] and in [9] was inactive. The result in [8] was inactive.

Turning to `FC(F)=C(F)C(F)(F)C(F)(F)C(F)(F)C(F)(F)C(F)(F)C(F)(F)F`, the outcome in experiment [10], in experiment [1], in experiment [4], in [5], in experiment [6] and in experiment [7] was inactive. Further, in experiment [8], the outcome was inactive.

For `OCc1ccccc1`, the result in [1], in experiment [2], in experiment [4], in experiment [5], in experiment [6] and in experiment [7] was inactive. Further, the outcome in experiment [9] and in [8] was inactive.

In the case of `CCn1nc(C)c2c1C(=O)NCC(c1ccc(O)cc1)=N2`, the outcome in [4], in experiment [5], in experiment [6], in experiment [7], in [9] and in [8] was inactive.

For `Cn1c(=O)c2[nH]cnc2n(C)c1=O`, the result in experiment [1], in experiment [3], in experiment [4], in [5], in experiment [6] and in experiment [7] was inactive. Moreover, the outcome in experiment [9] and in experiment [8] was inactive.

On to `CCCCCCCC1CCC(=O)O1` (configuration not stated), for which the result in experiment [1], in [4], in experiment [5], in [6], in experiment [7] and in experiment [8] was inactive.

With `C[C@@H](Oc1ccc(CNC(=O)c2cccnc2Oc2ccc3c(c2)OCO3)c(F)c1)C(=O)O`, the result in [1], in [2], in [4], in [5], in experiment [6] and in [7] was inactive. Besides, the result in experiment [8] was inactive.
